Measurements: the supplement of paper PMC10849652
Of roughly 8,800 targets only a part is listed; those with a hit were picked by preference. About 0.5% of all pairs of compound and target were hits.

Columns and labels:
Assay in all cases: log2 fold change, soluble protein after heating vs DMSO (PISA); higher = thermal stabilisation; K562 lysate, 10 uM; active = over 0.2 and 3.5 SD of the protein, either way, in both replicates (recomputed)
erlotinib = compound: C#Cc1cccc(Nc2ncnc3cc(OCCOC)c(OCCOC)cc23)c1 [erlotinib]
Outline: (§1)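 K562 pellets were dounce-homogenised in PBS pH 7.4 containing 1 mM MgCl2, and the crude extract, at 1 mg/mL protein, was exposed to 10 μM compound for 30 min. Aliquots were heated for 3 min across 48°C-58°C, pooled, brought to 0.5% NP-40 at 4°C and spun at 21,000xg for 90 min, with the supernatant taken as soluble protein. TMTpro 16plex LC-MS/MS with equalised channel sums quantified that protein. Values are log-two fold changes in thermal stability relative to solvent controls, taken from duplicates.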

[1] = compound: C/C(=N\NC(=O)C1=CC(=CC=C1)S(=O)(=O)N2CCOCC2)/C3=C(C=CC(=C3)Cl)O
Outline: as §1

[2] = compound: C1=CC(=CC=C1C2=NC3=C(N2)C=C(C=C3)C(=O)N)OC4=CC=C(C=C4)Cl
Outline: as §1

[3] = compound: C1=CC2=C(C=CC(=C2)/C=C\3/C(=O)NC(=NCC4=CC=CS4)S3)N=C1
Outline: as §1

[4] = compound: C1=CC2=NC=CN=C2C=C1/C=C/3\C(=O)NC(=O)S3
Outline: as §1

[5] = compound: C1=CC=C(C=C1)C2=NC(=C(N2)C3=CC=NC=C3)C4=CC(=C(C=C4)Cl)O
Outline: as §1

[6] = compound: C1=CC=C2C(=C1)C3=NNC4=CC=CC(=C43)C2=O
Outline: as §1

[7] = compound: C1CCN(C1)C(=O)NC2=CC=CC(=C2)NC3=NC=C(C(=N3)NCCC4=CN=CN4)Br
Outline: as §1

[8] = compound: C1CN(CCC1(CC2=CC=C(C=C2)Cl)N)C3=NC=NC4=C3C=CN4
Outline: as §1

IRAK-1-4 Inhibitor I = compound: C1COCCN1CCN2C3=CC=CC=C3N=C2NC(=O)C4=CC(=CC=C4)[N+](=O)[O-] [IRAK-1-4 Inhibitor I]
Outline: as §1

Measured: log2 fold change

BSDC1 (UniProt Q9NW68)
inactive: erlotinib -0.002 | [1] 0.01 | [2] -0.039 | [3] 0.046 | [4] -0.025 | [5] -0.024 | [6] 0.036 | [7] -0.029 | [8] 0 | IRAK-1-4 Inhibitor I 0.059

CENPQ (UniProt Q7L2Z9)
inactive: erlotinib -0.064 | [1] -0.011 | [2] 0.057 | [3] 0.098 | [4] 0.078 | [5] 0.016 | [6] 0.033 | [7] -0.069 | [8] 0.111 | IRAK-1-4 Inhibitor I -0.012

CEBPZOS (UniProt A8MTT3)
Chain of UniProt A8MTT3 (A8MTT3 whole entry, looked up): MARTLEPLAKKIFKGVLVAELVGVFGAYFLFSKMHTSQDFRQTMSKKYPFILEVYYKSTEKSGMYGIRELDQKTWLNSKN
inactive: erlotinib -0.038 | [1] 0.013 | [2] 0.004 | [3] 0.003 | [5] -0.014 | [6] 0.006 | [7] -0.011 | [8] 0.005 | IRAK-1-4 Inhibitor I -0.015

CDK5 (UniProt Q00535)
inactive: erlotinib -0.018 | [1] -0.065 | [2] 0.126 | [3] -0.041 | [4] -0.023 | [5] 0.01 | [7] 0.367 | [8] 0.004 | IRAK-1-4 Inhibitor I 0.033

BRD4 (UniProt O60885)
inactive: erlotinib -0.001 | [1] -0.011 | [2] 0.059 | [3] 0.013 | [4] -0.007 | [5] 0.05 | [6] -0.061 | [7] -0.016 | [8] 0.032 | IRAK-1-4 Inhibitor I 0.028

AURKAIP1 (UniProt Q9NWT8)
active: [5] 0.432
inactive: erlotinib -0.062 | [1] -0.093 | [2] 0.046 | [3] -0.031 | [4] -0.019 | [6] 0.025 | [7] -0.032 | [8] 0.064 | IRAK-1-4 Inhibitor I 0.095

CDK5RAP3 isoform 4 (UniProt Q96JB5)
Chain of UniProt Q96JB5 (Q96JB5 whole entry, looked up): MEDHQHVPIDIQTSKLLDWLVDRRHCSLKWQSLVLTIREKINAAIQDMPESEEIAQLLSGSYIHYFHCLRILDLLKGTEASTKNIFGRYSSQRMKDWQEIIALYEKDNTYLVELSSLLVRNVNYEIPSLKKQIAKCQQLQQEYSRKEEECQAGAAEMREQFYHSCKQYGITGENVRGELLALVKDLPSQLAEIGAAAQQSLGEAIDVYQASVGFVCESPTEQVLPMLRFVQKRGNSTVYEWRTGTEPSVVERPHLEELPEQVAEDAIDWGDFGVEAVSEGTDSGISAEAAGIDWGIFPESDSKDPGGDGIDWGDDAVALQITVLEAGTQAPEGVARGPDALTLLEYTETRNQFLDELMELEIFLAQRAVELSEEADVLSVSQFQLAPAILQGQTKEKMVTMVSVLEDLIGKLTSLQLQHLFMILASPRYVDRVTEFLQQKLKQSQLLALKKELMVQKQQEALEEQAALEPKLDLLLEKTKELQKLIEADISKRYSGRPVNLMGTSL
inactive: erlotinib 0.009 | [1] -0.068 | [2] -0.011 | [3] -0.018 | [4] 0.031 | [5] -0.002 | [6] -0.014 | [7] -0.016 | [8] 0.016 | IRAK-1-4 Inhibitor I 0.022

CALM2 (UniProt P0DP24)
inactive: erlotinib -0.089 | [1] 0.042 | [2] 0.062 | [3] 0.028 | [4] -0.117 | [5] 0.094 | [6] 0.001 | [7] 0.039 | [8] 0.118 | IRAK-1-4 Inhibitor I 0.221

ATG7 (UniProt O95352)
inactive: erlotinib 0.03 | [1] 0.113 | [2] 0.035 | [3] 0.001 | [4] 0.015 | [5] -0.003 | [6] -0.06 | [7] -0.028 | [8] 0.032 | IRAK-1-4 Inhibitor I 0.017

CCDC32 isoform 2 (UniProt Q9BV29)
Chain of UniProt Q9BV29 (Q9BV29 whole entry, looked up): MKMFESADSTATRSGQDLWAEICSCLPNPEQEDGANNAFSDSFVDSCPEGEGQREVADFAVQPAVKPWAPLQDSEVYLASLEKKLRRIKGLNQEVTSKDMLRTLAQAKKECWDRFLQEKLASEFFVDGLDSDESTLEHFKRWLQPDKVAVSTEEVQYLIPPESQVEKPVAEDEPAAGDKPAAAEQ
inactive: erlotinib -0.021 | [1] 0.031 | [2] -0.027 | [3] 0 | [4] -0.014 | [5] -0.003 | [6] 0.007 | [7] 0.048 | [8] 0.049 | IRAK-1-4 Inhibitor I 0.057

CD63 (UniProt P08962)
inactive: erlotinib -0.042 | [1] 0.026 | [2] -0.031 | [3] 0.047 | [4] 0.057 | [5] -0.114 | [6] -0.038 | [7] 0.018 | [8] -0.016 | IRAK-1-4 Inhibitor I 0.066

CDCA8 (UniProt Q53HL2)
inactive: erlotinib 0.112 | [1] 0.054 | [2] 0.009 | [3] -0.071 | [4] -0.12 | [6] -0.246 | [7] -0.01 | [8] -0.054

CEP152 (UniProt O94986)
inactive: erlotinib -0.011 | [1] -0.043 | [2] 0.142 | [3] -0.1 | [4] 0.139 | [5] 0.099 | [6] 0.123 | [7] -0.07 | [8] 0.073 | IRAK-1-4 Inhibitor I 0.086

BRAF (UniProt P15056)
Chain of UniProt P15056 (P15056 whole entry, looked up): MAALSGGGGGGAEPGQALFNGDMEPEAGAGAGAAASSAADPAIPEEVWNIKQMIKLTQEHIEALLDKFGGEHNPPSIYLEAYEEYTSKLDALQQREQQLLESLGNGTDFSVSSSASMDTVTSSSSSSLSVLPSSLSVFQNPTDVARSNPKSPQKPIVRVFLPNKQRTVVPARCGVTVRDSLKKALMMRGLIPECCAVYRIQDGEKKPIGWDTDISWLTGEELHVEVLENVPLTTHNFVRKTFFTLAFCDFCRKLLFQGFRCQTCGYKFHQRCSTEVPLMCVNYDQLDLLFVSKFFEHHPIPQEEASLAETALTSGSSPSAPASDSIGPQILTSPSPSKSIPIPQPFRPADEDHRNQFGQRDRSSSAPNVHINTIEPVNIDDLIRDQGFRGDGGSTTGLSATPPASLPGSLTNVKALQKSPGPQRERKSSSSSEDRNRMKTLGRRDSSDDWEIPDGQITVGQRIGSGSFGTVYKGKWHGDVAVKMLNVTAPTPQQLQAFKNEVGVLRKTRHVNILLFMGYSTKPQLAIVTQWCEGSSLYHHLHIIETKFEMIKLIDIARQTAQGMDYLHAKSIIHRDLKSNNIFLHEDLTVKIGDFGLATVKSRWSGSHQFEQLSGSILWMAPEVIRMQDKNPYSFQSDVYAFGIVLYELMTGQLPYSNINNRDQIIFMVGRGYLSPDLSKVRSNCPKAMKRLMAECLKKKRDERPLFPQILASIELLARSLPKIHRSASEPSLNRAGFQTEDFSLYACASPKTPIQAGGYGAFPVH
inactive: erlotinib -0.05 | [1] -0.101 | [2] -0.04 | [3] 0.013 | [4] -0.008 | [6] 0 | [7] -0.007 | [8] 0.027 | IRAK-1-4 Inhibitor I -0.005

C19orf54 (UniProt Q5BKX5)
inactive: erlotinib -0.012 | [1] 0.042 | [2] 0.035 | [3] -0.025 | [4] 0.019 | [5] -0.004 | [6] 0.022 | [7] -0.012 | [8] -0.012 | IRAK-1-4 Inhibitor I 0.054

CEP76 (UniProt Q8TAP6)
Chain of UniProt Q8TAP6 (Q8TAP6 whole entry, looked up): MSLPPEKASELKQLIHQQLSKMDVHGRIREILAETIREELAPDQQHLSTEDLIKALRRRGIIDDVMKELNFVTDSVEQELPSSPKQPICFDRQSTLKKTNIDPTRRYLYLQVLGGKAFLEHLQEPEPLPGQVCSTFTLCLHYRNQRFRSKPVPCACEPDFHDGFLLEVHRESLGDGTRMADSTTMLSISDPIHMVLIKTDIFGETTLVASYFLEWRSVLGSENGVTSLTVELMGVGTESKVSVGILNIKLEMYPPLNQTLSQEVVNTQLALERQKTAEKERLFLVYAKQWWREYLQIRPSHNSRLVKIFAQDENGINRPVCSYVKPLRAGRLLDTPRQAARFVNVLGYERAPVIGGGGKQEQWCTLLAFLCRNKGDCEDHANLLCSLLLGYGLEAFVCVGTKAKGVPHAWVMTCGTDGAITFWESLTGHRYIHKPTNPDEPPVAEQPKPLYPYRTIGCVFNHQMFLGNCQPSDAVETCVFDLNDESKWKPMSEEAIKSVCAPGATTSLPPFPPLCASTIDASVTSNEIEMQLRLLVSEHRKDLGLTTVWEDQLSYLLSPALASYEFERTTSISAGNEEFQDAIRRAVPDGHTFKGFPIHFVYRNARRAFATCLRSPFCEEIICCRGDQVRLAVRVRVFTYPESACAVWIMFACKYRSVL
inactive: erlotinib 0.005 | [1] -0.033 | [2] 0.012 | [3] 0.053 | [4] -0.072 | [5] -0.003 | [6] 0.052 | [7] -0.002 | [8] 0 | IRAK-1-4 Inhibitor I 0.056

C5orf51 (UniProt A6NDU8)
Chain of UniProt A6NDU8 (A6NDU8 whole entry, looked up): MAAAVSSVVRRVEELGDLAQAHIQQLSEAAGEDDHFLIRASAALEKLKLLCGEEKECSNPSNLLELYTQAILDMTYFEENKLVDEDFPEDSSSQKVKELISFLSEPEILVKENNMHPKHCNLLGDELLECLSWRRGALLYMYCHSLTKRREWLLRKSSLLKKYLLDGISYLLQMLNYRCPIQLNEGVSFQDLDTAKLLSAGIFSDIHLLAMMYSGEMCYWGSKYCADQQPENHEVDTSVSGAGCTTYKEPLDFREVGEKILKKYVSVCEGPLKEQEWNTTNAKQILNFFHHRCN
inactive: erlotinib 0.024 | [1] 0.004 | [2] -0.008 | [3] -0.026 | [4] 0.04 | [5] 0.007 | [6] -0.038 | [7] -0.027 | [8] 0.055 | IRAK-1-4 Inhibitor I -0.025

BRD3 (UniProt Q15059)
inactive: erlotinib -0.005 | [1] 0.084 | [2] -0.065 | [3] 0.004 | [4] -0.033 | [6] -0.013 | [7] -0.001 | [8] 0.036

CAPN15 (UniProt O75808)
Chain of UniProt O75808 (O75808 whole entry, looked up): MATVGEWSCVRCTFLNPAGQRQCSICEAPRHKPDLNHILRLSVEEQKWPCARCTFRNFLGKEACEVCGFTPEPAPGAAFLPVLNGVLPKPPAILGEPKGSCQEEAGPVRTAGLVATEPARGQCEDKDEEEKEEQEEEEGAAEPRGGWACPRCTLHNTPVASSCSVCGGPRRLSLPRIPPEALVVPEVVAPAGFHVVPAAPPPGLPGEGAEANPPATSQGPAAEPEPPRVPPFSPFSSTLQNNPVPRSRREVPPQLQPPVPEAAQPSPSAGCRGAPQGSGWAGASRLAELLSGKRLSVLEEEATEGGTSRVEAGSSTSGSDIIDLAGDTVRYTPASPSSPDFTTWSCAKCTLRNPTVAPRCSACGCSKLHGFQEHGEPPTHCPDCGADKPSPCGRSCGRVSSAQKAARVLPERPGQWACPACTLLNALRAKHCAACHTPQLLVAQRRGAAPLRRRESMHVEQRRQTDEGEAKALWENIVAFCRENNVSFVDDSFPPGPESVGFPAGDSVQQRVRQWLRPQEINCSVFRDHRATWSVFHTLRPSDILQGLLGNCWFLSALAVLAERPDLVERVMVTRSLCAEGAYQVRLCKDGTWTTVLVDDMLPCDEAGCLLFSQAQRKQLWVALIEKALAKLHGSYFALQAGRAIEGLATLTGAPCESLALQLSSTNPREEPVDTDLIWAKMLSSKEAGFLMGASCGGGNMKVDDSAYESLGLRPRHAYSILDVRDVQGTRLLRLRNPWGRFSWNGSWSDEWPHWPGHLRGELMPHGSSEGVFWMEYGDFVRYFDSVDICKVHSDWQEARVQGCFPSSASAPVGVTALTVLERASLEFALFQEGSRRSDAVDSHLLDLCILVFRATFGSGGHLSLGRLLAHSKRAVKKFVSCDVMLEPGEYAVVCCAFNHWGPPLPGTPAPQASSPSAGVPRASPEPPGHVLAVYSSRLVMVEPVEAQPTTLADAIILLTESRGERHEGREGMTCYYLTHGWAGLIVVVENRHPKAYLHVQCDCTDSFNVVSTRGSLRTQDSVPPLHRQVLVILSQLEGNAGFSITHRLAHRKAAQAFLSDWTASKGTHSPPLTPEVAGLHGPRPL
inactive: erlotinib 0.01 | [1] 0.187 | [2] -0.011 | [3] -0.028 | [4] -0.104 | [5] -0.05 | [6] 0.026 | [7] 0.019 | [8] 0.031 | IRAK-1-4 Inhibitor I 0.01

ATP2B4 (UniProt P23634)
inactive: erlotinib 0.021 | [1] 0.023 | [2] 0.012 | [3] 0.024 | [4] 0.019 | [5] -0.015 | [6] -0.018 | [7] 0.017 | [8] 0.045 | IRAK-1-4 Inhibitor I -0.028

ATF7IP2 (UniProt Q5U623)
inactive: erlotinib 0.012 | [1] -0.034 | [2] 0.086 | [3] 0.026 | [4] -0.069 | [5] -0.027 | [6] -0.132 | IRAK-1-4 Inhibitor I 0.027

ATXN2 (UniProt Q99700)
Chain of UniProt Q99700 (Q99700 whole entry, looked up): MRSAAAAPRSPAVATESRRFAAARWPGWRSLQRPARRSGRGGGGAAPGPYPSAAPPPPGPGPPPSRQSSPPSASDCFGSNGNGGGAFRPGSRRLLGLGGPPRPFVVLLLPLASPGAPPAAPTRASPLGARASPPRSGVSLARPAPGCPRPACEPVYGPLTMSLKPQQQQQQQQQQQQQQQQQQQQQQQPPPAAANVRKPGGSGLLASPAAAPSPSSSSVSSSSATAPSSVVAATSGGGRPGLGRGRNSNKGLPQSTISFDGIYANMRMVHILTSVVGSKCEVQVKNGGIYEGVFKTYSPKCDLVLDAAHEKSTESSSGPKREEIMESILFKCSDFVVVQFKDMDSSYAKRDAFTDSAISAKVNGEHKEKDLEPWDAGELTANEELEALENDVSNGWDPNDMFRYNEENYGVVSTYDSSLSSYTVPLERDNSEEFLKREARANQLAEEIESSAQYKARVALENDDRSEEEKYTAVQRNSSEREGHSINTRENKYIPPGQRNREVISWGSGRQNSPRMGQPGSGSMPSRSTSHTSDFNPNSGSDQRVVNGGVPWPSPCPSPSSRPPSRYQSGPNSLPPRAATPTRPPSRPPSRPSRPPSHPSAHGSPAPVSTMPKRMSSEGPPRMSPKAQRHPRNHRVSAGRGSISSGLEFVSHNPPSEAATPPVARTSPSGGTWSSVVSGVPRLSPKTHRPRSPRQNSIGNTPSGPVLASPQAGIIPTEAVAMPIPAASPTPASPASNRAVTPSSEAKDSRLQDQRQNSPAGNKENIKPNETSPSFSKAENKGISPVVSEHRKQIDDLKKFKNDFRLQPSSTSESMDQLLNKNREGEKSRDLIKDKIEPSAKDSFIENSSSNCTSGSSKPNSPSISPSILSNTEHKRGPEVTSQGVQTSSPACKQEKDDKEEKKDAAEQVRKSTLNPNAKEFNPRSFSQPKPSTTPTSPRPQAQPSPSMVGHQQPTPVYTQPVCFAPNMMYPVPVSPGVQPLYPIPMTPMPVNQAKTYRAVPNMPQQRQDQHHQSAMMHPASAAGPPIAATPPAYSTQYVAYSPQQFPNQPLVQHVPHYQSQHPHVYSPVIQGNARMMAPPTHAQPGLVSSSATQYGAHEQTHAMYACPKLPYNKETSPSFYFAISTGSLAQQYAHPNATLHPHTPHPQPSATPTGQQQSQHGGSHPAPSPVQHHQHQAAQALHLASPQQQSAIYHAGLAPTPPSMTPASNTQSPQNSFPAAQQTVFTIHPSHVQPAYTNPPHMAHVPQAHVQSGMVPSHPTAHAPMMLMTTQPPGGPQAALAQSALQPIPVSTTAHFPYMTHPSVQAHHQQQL
inactive: erlotinib 0.007 | [1] -0.015 | [2] 0.063 | [3] -0.006 | [4] -0.041 | [5] -0.005 | [6] -0.022 | [7] 0.026 | [8] 0.014 | IRAK-1-4 Inhibitor I 0.016

CHCHD4 isoform 2 (UniProt Q8N4Q1)
inactive: erlotinib -0.069 | [1] -0.06 | [2] -0.068 | [3] -0.028 | [4] -0.111 | [5] -0.018 | [6] -0.073 | [7] -0.044 | [8] 0.009 | IRAK-1-4 Inhibitor I 0.016

BCORL1 isoform 3 (UniProt Q5H9F3)
inactive: erlotinib 0.002 | [1] -0.015 | [2] 0.15 | [3] -0.117 | [5] 0.004 | [6] -0.115 | [7] -0.114 | [8] -0.005

BET1 (UniProt O15155)
Chain of UniProt O15155 (O15155 whole entry, looked up): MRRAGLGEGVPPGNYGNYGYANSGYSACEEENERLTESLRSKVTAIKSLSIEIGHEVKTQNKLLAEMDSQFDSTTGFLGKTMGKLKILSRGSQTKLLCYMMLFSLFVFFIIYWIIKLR
inactive: erlotinib 0.025 | [1] -0.092 | [2] -0.059 | [3] 0.033 | [4] 0.08 | [5] 0.033 | [6] -0.015 | [7] 0.039 | [8] 0.018 | IRAK-1-4 Inhibitor I 0.006

CEP41 (UniProt Q9BYV8)
inactive: erlotinib -0.068 | [1] -0.125 | [2] 0.006 | [3] -0.007 | [4] 0.016 | [6] 0.019 | [7] -0.035 | [8] 0.03

C3orf33 (UniProt Q6P1S2)
inactive: erlotinib 0.195 | [1] -0.205 | [2] 0.209 | [3] -0.124 | [4] 0.068 | [5] 0.032 | [6] 0.123 | IRAK-1-4 Inhibitor I -0.281

C1orf131 isoform 5 (UniProt Q8NDD1)
inactive: erlotinib -0.006 | [1] -0.094 | [2] 0.051 | [3] -0.058 | [5] -0.013 | [6] -0.001 | [7] -0.062 | [8] -0.011 | IRAK-1-4 Inhibitor I 0.067

AVEN (UniProt Q9NQS1)
inactive: erlotinib 0.111 | [1] 0.077 | [2] -0.205 | [3] -0.079 | [4] 0.183 | [5] 0.06 | [6] 0.055 | [7] -0.023 | [8] -0.013 | IRAK-1-4 Inhibitor I -0.096
